Screening results (PubChem BioAssay)
Only some compounds are listed: those with a hit (about 7.2% of all), similar ones and a draw of the others.
Lassa entry inh: qHTS for Inhibitors of binding or entry into cells for Lassa Virus; Lassa virus pseudotype entry inhibition, cell reporter; hit rate 1.2% among 300,000; AID 540256, 2011; Potency, µM (titrated, usually from 37.9 µM), for inactives: at the top dose activity change, negative = inhibition, actives largely listed as inhibitors; calls by dose curve; tested in HEK293 cells; further: nearly all actives have a fitted effect of over 50% in size
Marburg entry inh: qHTS for inhibitors of binding or entry into cells for Marburg Virus; Marburg virus pseudotyped entry inhibition, cell reporter; Potency, µM (titrated, usually from 37.8 µM), for inactives: top-dose activity change, negative = inhibition, actives largely listed as inhibitors; hit rate 1.8% among 300,000; calls by dose curve; tested in HEK293 cells
HCV inhibitor: qHTS Assay for Inhibitors of Hepatitis C Virus (HCV); AID 651820, 2012; Potency, µM (series often up to 41.8 µM), without a hit: at the top dose activity change, negative = inhibition, usual class: inhibitors; hit rate 3.4% among 340,000; Huh7.5.1 HCVcc-Cre infection, luciferase reporter, 44 h
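Reporter virus HCVcc-Cre (~0.5 moi) infects cells exposed to compound; seeding density 1,000 cells/well with 4 h settling beforehand. Luminescence, 15 sec read, taken 44 h post-infection following a 15 min RT substrate incubation.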
FMDV inh: High Throughput Screening for Foot and Mouth Disease Virus Antivirals; FMDV antiviral cell-based qHTS; Potency, µM (series often up to 57.9 µM), inactives show at the highest dose activity change, negative = inhibition, actives largely listed as inhibitors; hit rate 1.2% among 410,000; AID 1159524, 2015; calls by dose curve; tested in HEK293T cells; further: read-out not given here; nearly all actives have a fitted effect of over 45% in size
RE007 growth inh: qHTS Assay for Inhibitors of the HIV-1 protein Vpr | S. pombe RE007 Vpr strain, BacTiter-Glo ATP luminescence, 24 h | Potency, µM (top dose mostly 92.2 µM), for the others: top-dose activity change, negative = less growth, most hits filed as inhibitors | hit rate 0.21% among 360,000; active means well fitted falling curve with a large enough effect; inconclusive means small, poorly fitted or top-dose-only effect; inactive means no such curve, though single readings can be large or run the other way; further: nearly all actives have a fitted effect of over 50% in size
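Fission yeast strain RE007, carrying one chromosomally integrated HIV-1 vpr copy, was seeded at OD 0.01 in PMG+AL medium with 23 nL pinned compound. After 24 h at 30 °C and 99% humidity, viability was read by BacTiter-Glo luminescence.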
Sm TGR inh: qHTS Assay for the Inhibitors of Schistosoma Mansoni Peroxiredoxins | Potency, µM (doses to about 114 µM), for the others: at the highest dose activity change, negative = inhibition, actives largely listed as inhibitors | Schistosoma mansoni thioredoxin glutathione reductase (TGR), Q962Y6 | hit rate 3% among 360,000 | purified TGR, DTNB reduction, TNB absorbance 405 nm; further: nearly all actives have a fitted effect of over 60% in size
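First, TGR (20 nM dispensed) and NADPH were mixed with compound. Second, a 15 min room-temperature incubation followed. Third, further NADPH and then DTNB were added to start the reaction. Finally, TNB absorbance was monitored kinetically.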
An asterisk follows results filed as active; ? = inconclusive; · = no result given; [ ] = remark or other dose. Unless noted, the call rests on the fitted dose curve; in most records, active means well fitted curve in the direction sought with a large enough effect; inconclusive means small, poorly fitted or top-dose-only effect, or another doubt; inactive means no such curve, though single readings can be large; an effect the other way counts as inactive or inconclusive. On the % scale 0 is the no-effect control and ±100 the full control effect; potency means the concentration at half of the fitted maximal effect.

SMILES	Lassa entry inh	Marburg entry inh	HCV inhibitor	FMDV inh	RE007 growth inh	Sm TGR inh
O=C(NCc1ccco1)c1cc2nc(C3CC3)cc(C(F)(F)F)n2n1	3.55µM*	1.1%[46.1 µM]	-15.6%	7.7%	16.2%	-34.2%
Cc1ccc2c(c1C)NC(=O)CC2c1ccc(Cl)cc1Cl (configuration not stated)	-0.3%[46.1 µM]	-20.8%[46.1 µM]	·	?	·	6.1%
COC(=O)/C=C1/SC(=NC(=O)c2cccc([N+](=O)[O-])c2)NC1=O	7.5%[46.1 µM]	?	25.5%	-26.7%	6.8%	-17.0%
Cc1ncsc1C(=O)N1CCCC(C(=O)c2ccc3ccccc3c2)C1 (configuration not stated)	-12.4%	?	-22.0%	28.2µM*	-6.9%	-23.8%
CCOc1ccc(NC(=O)Cn2cc(C(=O)c3ccc(OC)cc3)c(=O)c3cc4c(cc32)OCO4)cc1	-5.1%[46.1 µM]	7.0%[46.1 µM]	·	0.0%	·	0.1%
Nc1nc(-c2ccccc2)c(N=Nc2ccccc2Cl)s1	-14.5%	?	11.2µM*	-10.9%	-6.7%	-12.4%
COc1ccc(-c2cc(N3CCCC3)n3ncnc3n2)cc1	-11.2%	-22.4%[46.1 µM]	12.6µM*	?	-29.2%	2.1%
CCOC(=O)c1ccc(NC(=O)Cn2nnc(-c3ccccc3F)n2)cc1	8.0%	?	-14.1%	0.0%	-9.4%	-21.6%
COc1ccc(CN(C(=O)c2ccco2)c2ccc(Br)cc2)cc1OC	-19.2%	1.2%[46.1 µM]	-2.3%	?	15.3%	-12.0%
COc1ccc2c(c1)CCc1cnc(-n3ncc(C(=O)N4CCN(CCO)CC4)c3C3CC3)nc1-2	·	·	·	-8.9%	·	·
COc1ccc(CNCCc2c(C)[nH]c3ccc(OC(F)(F)F)cc23)c(OC)c1	?	6.31µM*	17.8µM*	-12.2%	4.4%	-15.4%
CCOc1ccc(NC(=O)c2nc(S(=O)(=O)Cc3ccccc3F)ncc2Cl)cc1	?	?	·	25.1µM*	·	7.08µM*
Cn1cc(CN2CCCC(C(=O)c3cc(F)ccc3F)C2)c2ccccc21 (configuration not stated)	?	10µM*	-19.0%	6.0%	-16.8%	-4.1%
CSc1ncc(C(=O)NCc2ccc(C)cc2)c(C)n1	-9.9%[46.1 µM]	·	·	-13.2%	·	0.4%
O=C(O)C=C(Br)Br	·	·	37.1%	-14.1%	2.4%	50.1µM*
C/C(=N\NC(=O)Cc1c[nH]c2ccccc12)c1ccc2ccccc2c1	3.98µM*	?	-15.2%	11.6%	-0.7%	-0.4%
NS(=O)(=O)c1ccc(NC(=S)NCc2ccccc2Cl)cc1	-1.0%	4.5%	10.6%	3.3%	11.6%	?
COc1ccc2c(c1)c1nnc(SCC(=O)N3C(C)CCCC3C)nc1n2C (configuration not stated)	4.8%	?	8.91µM*	2.1%	13.8%	-0.2%
CCOC(=O)c1c(C)[nH]c2cc(Br)c(OC)cc12	1.8%	-24.6%	5.62µM*	3.3%	11.7%	12.4%
O=C(CCSc1nc2ccccc2s1)N/N=C/c1c(O)ccc2ccccc12	?	?	3.16µM*	-5.1%	2.1%	-6.9%
Cc1oc(-c2ccccc2NS(C)(=O)=O)nc1CN(C)Cc1ccc(Cl)cc1	·	·	·	-0.5%	·	·
COC(=O)[C@@H]1CCCN1Cc1ccc2c(c1)CN(Cc1ccccc1C)CCO2	·	·	·	-10.1%	·	·
CC(C)(C)c1cc(/C=C(\C#N)C(N)=S)cc(C(C)(C)C)c1O	2.31µM*	9.2µM*	·	?	·	·
COC(=O)c1ccc2nc(NC(=O)C(C)(C)C)sc2c1	1.12µM*	?	?	14.1µM*	-0.6%	20.5%
CCCCN1C(=O)/C(=C\c2ccco2)C(=O)N(CCc2ccccc2)C1=O	3.9%	-10.1%	5.4%	?	-13.0%	-0.6%
SMILES	Lassa entry inh	Marburg entry inh	HCV inhibitor	FMDV inh	RE007 growth inh	Sm TGR inh
COc1ccc(NC(=O)c2cc(-c3ccccn3)nc3c(C)cc(C)cc23)c(C)c1	6.9%	-2.6%	?	-10.8%	-5.3%	-1.3%
CCOC(=O)c1cnc(-c2ccccc2)nc1N1CCOCC1	0.0%	-12.3%[46.1 µM]	-30.0%	-0.4%	-3.4%	-1.5%
COC(=O)CCCC1=CC2=C(c3ccccc3)C(=O)C(C)(OC(=O)C3CCCC3)C(=O)C2=CN1Cc1ccco1 (configuration not stated)	·	?	3.1%	-7.9%	-0.3%	22.4µM*
COc1cccc(CN2CCCC(c3nc(-c4ccncc4)ncc3-c3ccccc3C)C2)c1O (configuration not stated)	·	·	·	-11.6%	·	·
Fc1ccc(CNc2nc(-c3cccnc3)nc3ccccc23)cc1	-0.7%[46.1 µM]	?	11.2µM*	-20.2%	-4.5%	-12.6%
CC(=O)NN1C(=O)/C(=C\c2ccc(Br)o2)SC1=S	5.9%	-4.7%	-27.8%	?	-3.4%	25.1µM*
COc1cccc(-n2c(=O)c3c(C)c(C(=O)N(C)C)sc3n(CC(=O)Nc3ccc(C)cc3Cl)c2=O)c1	13.1%[46.1 µM]	·	·	-14.5%	·	-0.7%
COc1cc(Br)c(C2CC(=O)Nc3cc(OC)c(OC)c(OC)c32)cc1OC (configuration not stated)	2.9%[46.1 µM]	-1.2%[46.1 µM]	·	97.8%	·	0.6%
COC(=O)c1cc2oc(C)cc2n1Cc1ccccc1Cl	·	-12.3%[46.1 µM]	·	-1.4%	·	-4.4%
c1ccc(Cn2c(-c3ccco3)nc3nc4ccccc4nc32)cc1	?	?	?	25.7%	-4.8%	?
CCc1ccccc1NC(=O)CCS(=O)(=O)c1ccc(OC)cc1	0.8%[46.1 µM]	2.5%[46.1 µM]	-2.2%	0.0%	-13.1%	14.1µM*
COc1ccc(NC(=O)c2cccc(N3CCCS3(=O)=O)c2)cc1	?	·	·	49.0%	·	4.3%
O=C1c2ccccc2CC1Sc1nnc(-c2ccccn2)o1 (configuration not stated)	?	?	1.8%	66.5%	9.9%	44.7µM*
COc1ccc(S(=O)(=O)Nc2ccc(S(=O)(=O)N3CCCCC3)cc2)cc1C	-12.3%	12.5%	35.5µM*	95.7%	-3.3%	6.3%
Cc1ccc(N(Cc2ccco2)C(=O)c2ccc(N3CCCCC3)c([N+](=O)[O-])c2)cc1	?	23.1µM*	?	36.7%	-5.0%	-0.3%
COc1ccc(C(=O)CSc2nnc(C3CCCCC3)n2N)c(OC)c1	?	?	10µM*	-0.3%	0.6%	3.6%
Clc1ccc(CNc2nc(CN3CCOCC3)nc3scc(-c4ccccc4)c23)cc1	?	20µM*	?	14.1µM*	12.8%	4.4%
O=C(Nc1cccc(S(=O)(=O)N2CCCCCC2)c1)c1cncc(Br)c1	?	?	11.2µM*	?	18.0%	·
Cc1sc2ncnc(N3CCC(C(=O)Nc4ccccc4C(C)(C)C)CC3)c2c1C	-2.6%[46.1 µM]	?	2.0%	25.1µM*	-13.0%	-0.3%
COc1ccc(-c2nnc(SCC(=O)N3CCc4ccccc43)o2)cc1OC	7.7%[46.1 µM]	10.6%[46.1 µM]	·	-11.2%	·	5.5%
